Shown are actives, neighbours in structure and some others; about 12% of the full set was active somewhere.
Cl transport mod – modulates chloride dependent transport by human KCC2; B-score of Tl+ flux slope (higher = more flux/activation; lower = inhibition) at 10 µM; Q9H2X9; 190,000 compounds, 2.2% hits; KCC2 cells, thallium flux FluoZin-2 fluorescence;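 active means thallium flux slope and its plate-corrected score both differing from the plate sample mean at a set confidence after two filtering rounds, in either direction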;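 further: slope of fluorescence scaled to starting intensity during 10 to 20 s after thallium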
ROMK primary – modulates human ROMK potassium channel activity; Tet-inducible ROMK, thallium flux fluorescence; actives lie on both sides; B-score at 10 µM; 130,000 compounds, 2% hits;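 active means signal ratio slope over the read window, or its plate-corrected B-score, at least 3 SD from the plate mean, either direction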;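 further: B-score of the F/F0 ratio slope over 7 to 12 s after thallium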
L major viab – inhibitors of Leishmania major promastigote growth; Leishmania major promastigotes, resazurin fluorescence viability; inhibition, % at 10 µM; 200,000 compounds, 9% hits; AID 1063; in the data active means inhibition above about 50%;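 further: promastigotes grown with compound for 44 hours at 28 °C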
INS promoter inh – TRM-6 insulin promoter activity inhibition | TRM-6 cells (human fetal islet line), insulin promoter-eGFP reporter, imaging; reporter expression induced with tamoxifen | inhibition, % at 2 µM | 130,000 compounds, 0.9% hits | AID 1273;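 active means inhibition above the mean plus 3 SD, with well images judged a real hit on visual review, cut at about 60% in these data, passing the limit was not always enough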
Ins promoter up – MIN6 insulin promoter up-regulation. MIN6 insulin promoter-GFP reporter, high-content imaging; hits give high values. z-score at 5 µM. 190,000 compounds, 0.3% hits;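 active means z-score above 3 at 5 µM with at least 500 cells counted in the well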
WT yeast gro inh – growth inhibition of WT yeast, mitochondrial fusion screen. mitochondrial fusion phenotypic screen, WT strain. inhibition, % at 10 µM. 190,000 compounds, 2.1% hits; in the data active means inhibition above about 58%; tested in S. cerevisiae
Active calls of the source: *; nt = not tested or not shown.

SMILES | Cl transport mod | ROMK primary | L major viab | INS promoter inh | Ins promoter up | WT yeast gro inh
Clc1cccc(Nc2nc(-c3cccnc3)cs2)c1 | 0.092 | -0.041 | 54* | 33 | nt | 39
COc1ccc(CCNC(=O)c2cc(-c3ccc(C)c(C)c3O)n[nH]2)cc1OC | -0.18 | 0.13 | 93* | 25 | 0.57 | 8
Cc1cccc(OCC(=O)Nc2nc3ccc([N+](=O)[O-])cc3s2)c1C | nt | nt | -4 | -94 | -0.57 | 65*
COC(=O)C1=C(C)NC(C)=C(C(=O)OC)C1c1cn(-c2ccccc2)nc1-c1ccco1 | -0.7 | nt | 64* | nt | -0.26 | nt
CCc1cccc(NC(=O)CN(C)S(=O)(=O)c2cnc[nH]2)c1 | -0.99 | nt | -4 | 0 | 0.33 | -22
Cc1ccc(CC(=O)OCC(=O)NC2CCCC(C)C2C)cc1C (stereo not given) | -1 | nt | -4 | -42 | -0.06 | 16
Cc1onc(-c2ccccc2Cl)c1C(=O)Nc1nnc(-c2ccc(Cl)cc2Cl)s1 | nt | nt | -11 | nt | -1.6 | 63*
CCN(CC)CCNC(=O)COc1ccc(Cl)cc1Cl | 0.14 | nt | 75* | -49 | -0.11 | -33
CC(OC(=O)CCN1C(=O)c2cccc([N+](=O)[O-])c2C1=O)C(=O)Nc1cc(Cl)cc(Cl)c1 (stereo not given) | -0.38 | 0.054 | 54* | 22 | 0.73 | 16
CC(=O)c1cccc(NC(=O)c2ccc(Br)o2)c1 | 0.78 | nt | 14 | 15 | -0.75 | 3
Cc1ccc(N=Nc2c(N)nn3c(C)cc(C)nc23)cc1 | 0.93 | -0.02 | 0 | 82* | nt | 14
CNC(=S)N1CCc2sccc2C1C (stereo not given) | 0.35 | nt | nt | nt | 0.64 | nt
Cn1cnnc1SCC(=O)c1cccc([N+](=O)[O-])c1 | 0.59 | -0.14 | 4 | -50 | 0.37 | -11
Cc1ccc(-c2nnn(CC(=O)N(C)C3CCCCC3)n2)o1 | -0.006 | -0.68 | -9 | 74* | -0.13 | 0
CCCCOP(=O)(c1ccc(N(C)C)cc1)C(O)c1cc(OC)c(OC)c(OC)c1 (stereo not given) | 0.79 | -0.6 | nt | nt | nt | nt
COc1ccc(C2NC(=S)NC(C)=C2C(=O)Nc2ccccn2)cc1 (stereo not given) | -0.0034 | -0.022 | -2 | nt | 0.09 | -8
COC(=O)c1cccc(Cn2cc([N+](=O)[O-])cn2)c1 | -0.051 | 0.042 | -7 | nt | 0.28 | 8
Cc1ccc(C)c(NS(=O)(=O)c2c(C)ccc3nsnc23)c1 | nt | nt | 24 | -36 | 0.21 | 6
O=C(COC(=O)C(Cc1ccccc1)NC(=O)c1ccc(Cl)cc1)c1ccc(Cl)cc1 (stereo not given) | -0.72 | 0.25 | 54* | nt | -0.37 | 10
Cc1cc(C(=O)NCCC(c2ccccc2)c2ccccc2)c(C)o1 | -0.46 | 0.058 | 38 | -23 | -0.26 | -8
CCOC(=O)c1sc2nc(C)nc(N3CCN(c4ncccn4)CC3)c2c1C | -0.32 | -0.22 | 7 | nt | 0.69 | 9
Cc1ccc(NC(=S)NCC(C)CSc2ccc(Cl)cc2)cc1 (stereo not given) | 0.0041 | -0.37 | 59* | nt | -0.72 | 81*
Cc1cc(Cl)ccc1OCC(=O)NCCCCc1ccccc1 | 0.1 | nt | -8 | nt | -0.17 | 63*
CC(NC(N)=O)C(=O)NCC(=O)OCc1ccccc1 (stereo not given) | 1 | 0.11 | 3 | nt | -0.12 | 2
COc1ccc(C2CC(c3ccccc3OC(C)=O)=NN2C(=O)/C=C/c2ccccc2)cc1 (stereo not given) | -0.18 | -1.2 | 97* | -38 | -1.8 | 32
SMILES | Cl transport mod | ROMK primary | L major viab | INS promoter inh | Ins promoter up | WT yeast gro inh
COc1ccc(-c2ccc(/C=N/NC(=O)c3cccnc3)o2)c([N+](=O)[O-])c1 | -2.5 | 0.12 | 75* | -116 | 2.3 | 0
Cc1ccc(N=C2C(=S)N(c3ccc(C)cc3)C(=N)N2/N=C/c2ccc(Cl)cc2)cc1 | -0.93 | 0.36 | 100* | 14 | nt | 25
COc1ccc(C/C(C)=N/NC(=S)Nc2ccc(Cl)cc2)cc1 | 2 | 0.089 | nt | nt | 0 | nt
O=C(c1ccc(Br)s1)N1CCN(c2ncccn2)CC1 | nt | 0.05 | -3 | 19 | -0.35 | 3
O=C(O)CSc1ncn[nH]1 | -0.29 | nt | 8 | 77* | -0.86 | -3
O=C(NCN1CCCCC1)c1cccnc1 | 0.036 | 1.8 | -6 | -210 | 0.16 | -6
CC1CCN(CC(O)COc2cccc(F)c2)CC1 (stereo not given) | nt | nt | 66* | nt | 0.61 | 10
